From PubChem BioAssay AID1903 (Southern Research Specialized Biocontainment Screening …, 2009)
Among all 310,000 compounds or so, about 1,200 (0.39%) were called active. Not all results are given here. Measured potencies and affinities stand elsewhere. Unmarked numbers belong to inactive results. How the calls were made is not given here.

Target: Large T antigen (Simian virus 40) (UniProt P03070)
Experiment: TAg ATPase/helicase activity blockers – biochemical (AID 1903)
Conditions: SV40 large T antigen ATPase/helicase inhibition assay; at 20 µM; active compounds read high

Chain of Large T antigen (Simian virus 40) (P03070 whole entry, looked up): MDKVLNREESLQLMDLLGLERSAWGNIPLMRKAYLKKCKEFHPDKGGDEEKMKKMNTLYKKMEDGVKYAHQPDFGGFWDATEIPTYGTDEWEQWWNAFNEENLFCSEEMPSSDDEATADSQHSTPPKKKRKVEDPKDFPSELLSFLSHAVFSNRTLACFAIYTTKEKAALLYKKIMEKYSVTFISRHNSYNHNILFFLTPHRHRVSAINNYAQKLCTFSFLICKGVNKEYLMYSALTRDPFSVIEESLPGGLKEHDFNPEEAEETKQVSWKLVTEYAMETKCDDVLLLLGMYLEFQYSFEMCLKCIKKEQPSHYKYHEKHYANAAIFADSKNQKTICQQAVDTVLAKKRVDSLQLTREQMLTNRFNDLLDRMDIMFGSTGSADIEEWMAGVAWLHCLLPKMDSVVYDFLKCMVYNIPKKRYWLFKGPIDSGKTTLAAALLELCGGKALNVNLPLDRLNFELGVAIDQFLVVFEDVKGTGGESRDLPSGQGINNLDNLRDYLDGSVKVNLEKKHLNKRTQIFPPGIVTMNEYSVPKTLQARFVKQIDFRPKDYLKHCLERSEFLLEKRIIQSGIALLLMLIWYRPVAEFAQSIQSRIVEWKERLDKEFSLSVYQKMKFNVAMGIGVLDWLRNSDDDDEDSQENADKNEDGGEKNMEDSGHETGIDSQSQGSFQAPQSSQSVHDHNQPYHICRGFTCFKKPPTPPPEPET

SMILES	inhibition
Cn1ccnc1Sc1cc(Cl)ccc1[N+](=O)[O-]	1.59%
CCOC(=O)C1=NN(C(C)=O)C2(CC(=O)N(c3ccc(C)c(C)c3)C2=O)C1 (centres undefined)	10.2%
O=C(NCC1CCCO1)C1CCN(C2CCN(C3CCCCCC3)CC2)CC1 (centres undefined)	6.53%
CSc1nc(C)c(CCOCc2ccc(F)cc2)c(=O)[nH]1	6.59%
COc1ccccc1N1C(=O)C2CC(C)=C(C)CC2C1=O (centres undefined)	6.96%
COc1ccccc1N1C(=O)CC(Sc2nc(C)cc(C)n2)C1=O (centres undefined)	5.59%
CCCCOc1ccc(C2(C)NC(=O)NC2=O)cc1 (centres undefined)	3.93%
COc1ccc(S(=O)(=O)N(CC(=O)NCc2ccncc2)c2ccc(C)cc2)cc1OC	7.04%
CN(CC(=O)Nc1ccc(F)cc1)C(=O)COC(=O)Cc1cccs1	8.61%
O=C(C1=NN[C@@H]2C(=O)N(c3cccc(F)c3)C(=O)[C@H]12)C(c1ccccc1)c1ccccc1	1.36%
Cn1cc(C(=O)c2cccc(Cl)c2)cc1/C=N\O	-2.98%
CC(=O)c1ccc(OC(=O)CN2C(=O)c3ccccc3C2=O)cc1	14.1%
S=C(NCCc1ccccc1)N1CCCC1	7.81%
O=C(NC(=S)N1CCCCC1)c1cccs1	9.19%
Oc1ccccc1N1CCN(C(=S)NCCc2ccccc2)CC1	7.92%
O=C(CCC(=O)N1CCN(c2cccc(Cl)c2)CC1)c1cccs1	1.82%
O=S(=O)(c1cccs1)N1CCN(c2ccccc2)CC1	1.66%
CC(=O)c1ccc(N2CCN(C(=O)CCC(=O)c3cccs3)CC2)cc1	4.57%
O=S(=O)(c1cccs1)N1CCN(c2ccc(Cl)cc2)CC1	2.25%
O=C(NC(=S)N1CCN(c2ccc(F)cc2)CC1)c1cccs1	1.9%
CN1CCN(CCc2nc3cc(NC(=O)COc4ccc([N+](=O)[O-])cc4)ccc3n2C)CC1	16.7%
O=C(NCC1CCCO1)c1cn(-c2ccccc2)nc1-c1ccc(F)cc1 (centres undefined)	27.6%

SMILES	inhibition
COc1cc(S(=O)(=O)N2CCOCC2)cc(C(=O)c2nccn2C)c1OC	-1.37%
CN(C(=O)COC(=O)CNC(=O)c1ccc(C(C)(C)C)cc1)c1c(N)n(Cc2ccccc2)c(=O)[nH]c1=O	6.23%
COc1cnc(-c2ccccn2)nc1Oc1cccc(Cl)c1	30.5%
Cc1cccc(NC(=O)CN2C(=O)N/C(=C\c3cccn3-c3cccc(C(=O)O)c3)C2=O)c1	3.89%
Cc1ccc(-n2cccc2/C=C2/NC(=O)N(CC(=O)Nc3cccc(C)c3)C2=O)cc1	10.3%
COC(=O)C1CCN(Cc2ccc(C)cc2)CC1	3.14%
N#C/C(=C/Nc1ccccc1F)S(=O)(=O)c1ccc(Cl)cc1	-5.3%
COc1ccc(-c2cnnn2-c2ccc(NC(=O)/C=C/c3ccc(OC)c(OC)c3)cc2)cc1	4.37%
CC(Oc1ccc(Cl)cc1Cl)C(=O)NCCCN(C)C (centres undefined)	13.2%
O=C(O)Cc1ccc(O)c(F)c1	11.8%
O=C(O)c1ccc(-c2ccc(OS(=O)(=O)c3ccccc3F)cc2)cc1	-2.26%
CC(=O)Nc1ccc(S(=O)(=O)N2CCN(Cc3cccnc3)CC2)cc1	0.357%
Cc1scc(C(=O)NNC(=S)NCC2CCCO2)c1-c1ccccc1 (centres undefined)	11.4%
Cc1nnc(C)n1/N=C/c1ccc(O)cc1	-1.45%
CN=c1scc(-c2cccs2)n1/N=C/c1ccccc1O	6.26%
CCN=c1scc(-c2ccco2)n1/N=C/c1ccc(OC)c(O)c1	19.6%
CCN=c1scc(-c2ccco2)n1/N=C/c1ccc(O)cc1	11.2%
CN=c1scc(C)n1/N=C/c1ccc2c(c1)OCO2	11.5%
CN=c1scc(C)n1/N=C/c1ccc(O)c(O)c1O	7.3%
CC1Oc2ccccc2N(CC(=O)N2CCCC2)C1=O (centres undefined)	2.95%
O=C1Cn2c(nc3ccccc32)N1c1ccccc1F	5.32%
Cc1cc[n+](CC(=O)Nc2ccccc2)cc1	-1.49%

SMILES	inhibition
COc1ccc(Nc2nc(N)c([N+](=O)[O-])c(NCc3ccccc3)n2)cc1	2.61%
CCCC12CN(C(=O)c3ccc(OC)cc3)CC(C)(CN(C(=O)c3ccc(OC)cc3)C1)C2=O	14.8%
COc1ccc(CONc2ncnc3nonc23)cc1[N+](=O)[O-]	24.5%
O=c1c(O)c(-c2cc(O)c(O)c(O)c2)oc2cc(O)cc(O)c12	14.3%
O=c1cc(-c2ccc(O)cc2)oc2cc(O)cc(O)c12	5.06%
O=c1c(O)c(-c2ccc(O)cc2)oc2cc(O)cc(O)c12	2.71%
O=c1cc(-c2ccccc2)oc2cc(O)cc(O)c12	3.39%
Cc1cccc(/C=C2\CCC(C3CCCC3)C2=O)c1 (centres undefined)	1.68%
CCN(CC)C(=O)c1cc(Cl)ccn1	-2.78%
O=C(NCC1CCCO1)c1cc(S(=O)(=O)Nc2ccc(Br)cc2)ccc1Cl (centres undefined)	-4.53%
COC(=O)C1C(=O)NC(SC)=C(C#N)C1c1ccccc1F (centres undefined)	10.2%
CCOC(=O)C1C(=O)NC(SC)=C(C#N)C1c1ccccc1F (centres undefined)	13.4%
COc1ccccc1/C=C(/C(=O)OCC(=O)Nc1cc(C)ccc1C)c1ccccc1	5.11%
CCOC(=O)C(=CNc1ccc(NC2=NCC(C)S2)cc1)C(=O)OCC (centres undefined)	12%
CC1CN=C(Nc2cccc(S(=O)(=O)N(C)C)c2)S1 (centres undefined)	21.1%
Cc1cccc2cc3c(nc12)-c1ccccc1C3=O	7.99%
Cc1ccc(Cl)c(OC(=O)C2CSC3(C)CCC(=O)N23)c1 (centres undefined)	28%
CC(C)Sc1nc2ccccc2n1CC(=O)NCc1ccc2c(c1)OCO2	10.4%
O=C(O)/C=C/c1cnn(-c2ccccc2)c1	6.6%
O=C(c1cnn(-c2ccccc2)c1)c1ccccc1O	-1.98%
